Neddylation inh: blocks human cullin neddylation; P61081+Q13564; TR-FRET cullin neddylation, biochemical; inhibition, % at 25 µM; actives 0.58% (n = 360,000); in the data active means inhibition above about 36%
GRK2 aptamer HTS: inhibitors of human GRK2 displacing RNA aptamer | P25098 | bead flow cytometry, FAM-aptamer displacement from GRK2 | inhibition of aptamer binding, % at 10 µM | actives 0.59% (n = 330,000);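 active means inhibition of aptamer binding above 40%, roughly 3 SD of noise, on plates passing a quality check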;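 further: median bead fluorescence of bound FAM aptamer so fluorescent compounds give negative values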
HDAC3 inh: inhibitors of human histone deacetylase 3; recombinant HDAC3, fluorogenic peptide/trypsin coupled, fluorescence; inhibition, % at 8.3 µM; actives 0.15% (n = 320,000); AID 2718; in the data active means inhibition above about 26%, passing the limit was not always enough
Target sequence (O15379 whole entry, looked up): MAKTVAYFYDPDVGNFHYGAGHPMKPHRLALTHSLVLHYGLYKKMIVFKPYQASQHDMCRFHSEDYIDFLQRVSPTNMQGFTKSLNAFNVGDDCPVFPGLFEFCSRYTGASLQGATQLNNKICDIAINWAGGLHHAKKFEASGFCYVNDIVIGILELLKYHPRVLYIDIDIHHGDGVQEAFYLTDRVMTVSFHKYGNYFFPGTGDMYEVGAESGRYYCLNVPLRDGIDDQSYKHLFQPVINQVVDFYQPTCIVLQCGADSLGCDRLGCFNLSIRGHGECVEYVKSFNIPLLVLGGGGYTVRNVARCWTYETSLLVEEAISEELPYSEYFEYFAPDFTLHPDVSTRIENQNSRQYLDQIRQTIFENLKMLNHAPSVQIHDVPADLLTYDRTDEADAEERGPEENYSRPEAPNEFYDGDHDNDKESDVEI
Cardio protect: modulators protecting cardiomyocytes from myocardial damage; H9c2 cardiomyocytes, H2O2 injury protection, ATPLite, 2 h; protection from H2O2 cell death, % at 20 µM; actives 0.63% (n = 360,000); AID 588492;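 active means compounds giving at least 50% protection of heart cells from peroxide-induced death in the single-dose screen, raw or plate-pattern-corrected value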
Hits are given with their value; n = inactive; x = no result given. Rows were chosen to be rich in hits. Some 1.8% of all compounds tested hit in one or more screens of this group.

SMILES | Neddylation inh | GRK2 aptamer HTS | HDAC3 inh | Cardio protect
c1ccc(-c2cnnc(-c3ccccn3)n2)cc1 | n | n | n | n
C/C(=N\Nc1ccc2nncn2n1)c1ccccn1 | n | n | n | 58
CC(=O)c1ccc(-c2ccc(C(=O)NC3CC(C)(C)NC(C)(C)C3)o2)cc1 | 65.9 | n | n | n
COc1cccc(NC(=S)NNC(=O)CCn2cc([N+](=O)[O-])cn2)c1 | n | n | n | n
CCOC(=O)c1cc2c(C)n(-c3ccc(OCC)cc3)c(C)c2cc(C(=O)OCC)c1=O | n | n | n | n
CCOC(=O)c1[nH]c2ccc(C)cc2c1N | n | n | n | n
Nc1cccc2c(O)cccc12 | 44 | n | n | n
Cc1c(Cl)cccc1NC(=O)COC(=O)c1c2c(nc3ccccc13)CCN(Cc1ccccc1)C2 | n | n | n | n
Nc1cccc(Nc2nc(OC(C(F)(F)F)C(F)(F)F)nc(OC(C(F)(F)F)C(F)(F)F)n2)c1 | n | n | 49 | n
O=c1ccn(C2CCCCC2)c(=O)[nH]1 | n | x | x | n
COC(=O)c1cc(Cl)c(NC(=O)/C=C/c2ccc(OC)c(OC)c2)cc1OC | n | n | n | 68
CCc1ccc(OCC(=O)NC(C)C)cc1 | n | n | n | n
O=C1Nc2ccccc2Nc2ccccc21 | n | n | n | n
O=S(=O)(/N=C(/Sc1ccccc1)c1ccccc1)c1ccccc1 | n | n | n | 52
Cc1sc2ncnc(N/N=C/c3ccccc3O)c2c1C | 50.1 | n | n | 53.7
COC(=O)c1cccc(S(=O)(=O)N(Cc2ccco2)Cc2cc3cc(OC)ccc3[nH]c2=O)c1 | n | n | n | 78
O=C1O[C@@H](c2ccc(O)cc2)Cc2cccc(O)c21 | 39 | n | n | n
CCOC(=O)C1=C(COCCN)NC(C)=C(C(=O)OC)C1c1ccccc1Cl (stereo not drawn) | x | n | n | n
CC(=O)c1cccc(OCC(=O)N(C)CC(=O)NCc2ccco2)c1 | n | 86.0 | n | n
CCCC(=O)Oc1ccc(N(C(=O)CCC)S(=O)(=O)c2cccs2)cc1 | n | n | 56 | n
COC(=O)c1sc2nc(CSc3nc4ccc(C)cc4[nH]3)[nH]c(=O)c2c1C | n | n | n | n
CCOc1cc(/C=C2\CCCC(C(=O)C(F)(F)F)=C2O)ccc1O | n | n | 35 | n
Cc1ccc(CCN2C(Nc3ccccc3)=NC[C@@H]2C)cc1 | n | n | n | n
Cc1ccc2cc(C#N)c(N3CCN(C(=O)c4cccs4)CC3)nc2c1 | n | n | n | 58
COC(=O)c1cc(OC)c(OC)cc1NC(=O)c1ccc(OC)c(OC)c1 | x | n | n | 52
SMILES | Neddylation inh | GRK2 aptamer HTS | HDAC3 inh | Cardio protect
COc1ccc(C(=O)CN2CCN(S(=O)(=O)c3cccc([N+](=O)[O-])c3)CC2)cc1OC | n | n | 53.3 | n
CCc1ccc(C(=O)C(C)OC(=O)Cc2n[nH]c(=O)c3ccccc23)cc1 (stereo not drawn) | n | n | n | n
Cc1cc(C2CCCCC2)n(O)c(=O)c1 | n | n | n | 69
Cc1ccc(NC(=O)CN2C(=O)S/C(=C\c3cccn3-c3cccc(C(=O)O)c3)C2=O)cc1C | n | n | n | n
Cn1c(=O)cc(OCC(=O)NCCCN2CCN(c3cccc(Cl)c3)CC2)c2ccccc21 | n | n | n | 64
O=C(c1cc2nc(-c3ccccc3)cc(-c3ccccc3)n2n1)N1CCCC1 | x | n | n | n
COCCNC(=O)/C(C#N)=C/c1cc(Br)c(O)c(OC)c1 | n | 43.0 | n | n
O=C(CN1C(=O)C2CC=CCC2C1=O)Nc1nc(-c2ccc(F)c(F)c2)cs1 (stereo not drawn) | n | n | n | 82
Cn1c(CO)nc2c3ccccc3ccc21 | n | n | n | n
CN(C)c1ccc(C(C(=O)NCc2ccccc2)N(Cc2ccco2)C(=O)c2snc(C(N)=O)c2N)cc1 (stereo not drawn) | n | n | n | 78
Cc1ccccc1NC(=O)Cc1nc(COC(=O)c2cc([N+](=O)[O-])ccc2N)cs1 | n | 55 | n | n
CCc1ccccc1N(C(=O)c1snc(C(N)=O)c1N)C(C(=O)NCC1CCCO1)c1ccc(OC)c(OC)c1 (stereo not drawn) | x | x | x | n
Oc1ccc(/C=N/N=C/c2ccc(O)c(O)c2)cc1O | n | n | n | 52
CCOC(=O)c1c(C)[nH]c(C(=O)OCc2nc3ccsc3c(=O)[nH]2)c1C | n | x | x | n
COC(=O)[C@@]12CCCCN1[C@H](c1ccc(-c3cccc(Cl)c3)c(OC)c1)[C@@H]1C(=O)N(C)C(=O)[C@@H]12 | n | n | 33 | n
Cc1ccc(C(=O)NCCCc2ccccc2)c(C)c1 | n | n | n | n
Cc1cc(N2CCOCC2)c2c(N)c(Br)cc(C)c2n1 | n | n | n | 52
CCCc1c(O)nc(SCC(=O)O)[nH]c1=O | n | n | n | n
O=C(c1cnn(C(=O)c2ccc(O)cc2)c1)c1ccccc1O | x | n | 76 | x
CC(=C/c1ccc(C(C)C)cc1)/C=N/NC(=O)c1ccncc1 | x | n | n | 58
CC(=O)c1sc2nc(-c3ccco3)ccc2c1N | 81.8 | n | n | n
Cn1cc(C(=O)c2ccc(Cl)cc2Cl)cc1C(=O)N/N=C(\N)COc1ccc(Cl)cc1Cl | n | n | n | 86
CCC(=O)c1cccc2c1N=CC1=C(CC(C)(C)CC1=O)N2 | 42 | n | n | n
Cc1c(NC(=O)Cn2[nH]c(=O)c3ccccc3c2=O)c(=O)n(-c2ccccc2)n1C | n | n | n | 64
CCOc1ccccc1NC(=O)COC(=O)CC(NC(N)=O)c1ccc(Cl)cc1 (stereo not drawn) | n | n | n | n
SMILES | Neddylation inh | GRK2 aptamer HTS | HDAC3 inh | Cardio protect
CC1=C(C(=O)N(C)C)CC(CC(=O)NC2CCCC2)C(=O)N1Cc1ccc(F)cc1 (stereo not drawn) | n | x | x | n
O=C(/C=C\c1cn(-c2ccccc2)nc1-c1ccc2c(c1)OCCO2)N1CCOCC1 | n | n | n | 60.2
COc1cc(C(=O)NCCC(=O)NC2CCC(C)CC2)cc(OC)c1OC (stereo not drawn) | n | n | n | n
CN(CC(=O)Nc1cccc(F)c1)C(=O)Cc1n[nH]c(=O)c2ccccc12 | n | n | n | 74.1
COc1ccc(CCNC(=O)c2cc(C(=O)c3cc(C)ccc3O)cn(CCc3ccc(OC)cc3)c2=O)cc1 | n | n | n | 65
Cc1ccc(CN(C)C(=O)COC(=O)CSc2ccc(C(N)=O)cc2[N+](=O)[O-])cc1 | n | n | n | 58
CCOc1ccc(C(=O)Nc2cccc(-c3nc4cccnc4o3)c2)cc1Cl | n | n | n | 50.0
CN(Cc1ccco1)c1ncnc2ccc(-c3ccccc3Cl)cc12 | n | n | n | n
COc1cccc(/C=N/NC(=O)CNC(=O)c2ccc3c(c2)OCCO3)c1O | n | n | n | 66
CCc1nn(CC(=O)NCCc2ccc(OC)cc2OC)c(=O)c2cc3occc3n12 | n | n | n | n
C#CCOCCOCCOCCNc1nc(N2CCN(C(=O)CCCCCCCCCCNC(=O)[C@H](CCCN=C(N)N)n3cc(C[C@@H](C)CC)nn3)CC2)nc(N2CCN(C(=O)CCCCCCCCCCNC(=O)[C@@H]([C@H](C)CC)n3cc(CCCCCN)nn3)CC2)n1 | x | n | 32.6 | x
O=c1[nH]c2ccccc2c2ccccc12 | n | n | n | 71
COc1ccc(/C=C(\NC(=O)c2ccc(OC)cc2)C(=O)Nc2ccc(C(=O)O)cc2)cc1 | n | n | n | n
CCOc1ccc(-c2nc3scc(-c4cccs4)c3c(=O)[nH]2)cc1 | 40 | n | n | n
O=Cc1ccc(OCc2cccc(C(F)(F)F)c2)cc1O | n | n | n | 68
CCc1ccc(C(=O)COC(=O)CNC(=O)COc2ccccc2)cc1 | n | n | n | n
O=S(=O)(/N=C(/NS(=O)(=O)c1ccccc1)c1ccccc1)c1ccccc1 | n | n | n | n
Oc1ccccc1/C=N/NC(=S)NC1CC2CC1C1C=CCC21 (stereo not drawn) | 53 | n | n | n

Bioassay records (PubChem)
